Reference: the supplement of paper PMC10933113
Where a name gives a salt, the structure may show the parent alone. ± gives the uncertainty stated by the source.

system: THP-1; experiment: CD54 surface expression induction over DMSO control (% over DMSO); higher = stronger dendritic cell activation; conditions: exposure time: 24 h
Protocol: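 hCLAT-like CD54 and CD86 surface expression on THP1 cells after 24 h exposure at a single concentration (highest non-cytotoxic concentration, or 100-200 µM if not cytotoxic). Flow cytometry (iQue) was run on 5,000 live cells.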

SMILES | CD54 surface expression induction
CCCCCCCC(=O)Oc1c(Br)cc(C#N)cc1Br [Bromoxynil octanoate] (100 µM) | -3.81 ± 2.4
COc1cccc2c1C(=O)c1c(O)c3c(c(O)c1C2=O)C[C@@](O)(C(=O)CO)C[C@@H]3O[C@H]1C[C@H](N)[C@H](O[C@@H]2CCCCO2)[C@H](C)O1 [Pirarubicin*] (10 µM) | 263 ± 46
COc1cc(C(C)(C)C)c(O)c(C(C)(C)C)c1 [2,6-Di-tert-butyl-4-methoxyphenol] (200 µM) | 14.5 ± 0.32
CCCCCCCC/C=C\CCCCCCCC(=O)N(C)CC(=O)O [Oleyl sarcosine] (100 µM) | 6.04 ± 0.79
COc1ccc(C(=O)/C(Br)=C\C(=O)O)cc1 [Cytembena] (200 µM) | 62.5 ± 6.9
Oc1c(Br)cc(Br)c2cccnc12 [Broxyquinoline] (100 µM) | 49.3 ± 18
Oc1ccc2cc(SSc3ccc4cc(O)ccc4c3)ccc2c1 [6-Hydroxy-2-naphthyl disulfide] (100 µM) | 71.9 ± 1.4
CC(=O)C1(C)CC2=C(CCCC2(C)C)CC1C (stereo not given) (100 µM) | 4.57 ± 4.8
O=C1c2cccc(O)c2C(=O)c2c(O)cc(CO)cc21 [Aloe-emodin] (100 µM) | 24.6 ± 18
N=C(N)NN=C(/C=C/c1ccc([N+](=O)[O-])o1)/C=C/c1ccc([N+](=O)[O-])o1 [Nitrovin] (10 µM) | 76.1 ± 15
Clc1ccc(C(Cn2ccnc2)OCc2ccc(Sc3ccccc3)cc2)c(Cl)c1 (stereo not given) [Fenticonazole nitrate] (100 µM) | 21.1 ± 8.7
Cc1c(C)n(CCN(C)C)c2ccc(C(=O)OCCN(C)C)cc12 [Amindocate] (100 µM) | -6.56 ± 2.9
O=C(O)Cc1cc(I)c(Oc2cc(I)c(O)c(I)c2)c(I)c1 [Tetrac] (100 µM) | 8.45 ± 9.3
CNc1ccc(O)cc1 [4-(Methylamino)phenol Sulfate] (10 µM) | 17.6 ± 8.6
CCCCCCC(C)O (stereo not given) [2-Octanol] (200 µM) | -1.7 ± 0.35
Cc1c(C)n(Cc2ccccc2)c2ccc(C(=O)OCCN(C)C)cc12 [Indocate] (200 µM) | 30.6 ± 5
Cc1occc1S [2-Methyl-3-furanthiol] (200 µM) | 36.6 ± 1.1
COC(=O)CCCCCCCC(=O)OC [Dimethyl nonanedioate] (200 µM) | -1.14 ± 2.1
Cc1ccc(N)cc1O [5-Amino-2-methylphenol] (200 µM) | 34.1 ± 7.2
Nc1ccc(Nc2ccccc2)cc1 [N-Phenyl-1,4-benzenediamine] (200 µM) | 46.9 ± 11

SMILES | CD54 surface expression induction
Nc1cc(Cl)c(O)c(Cl)c1 [4-Amino-2,6-dichlorophenol] (100 µM) | 18 ± 2
O=C(CCCCCCC(=O)Nc1ccccc1)NO [Vorinostat (SAHA)] (100 µM) | 4.99 ± 15
CC(C)C[C@H](NC(=O)[C@H](Cc1ccccc1)NC(=O)c1cnccn1)B(O)O [Bortezomib] (10 µM) | 28.8 ± 9.9
O=C1Nc2ccccc2C1(c1ccc(O)cc1)c1ccc(O)cc1 [Oxyphenisatin] (100 µM) | 15.6 ± 12
Clc1ccc(C(Cn2ccnc2)OCc2c(Cl)cccc2Cl)c(Cl)c1 (stereo not given) [Isoconazole] (100 µM) | 56.6 ± 9.5
CC(=O)Oc1ccc(C(c2ccc(OC(C)=O)cc2)c2ccccn2)cc1 [Bisacodyl] (100 µM) | -7.9 ± 29
O=C(O)c1cccnc1Nc1cccc(C(F)(F)F)c1 [Niflumic acid] (100 µM) | -11.5 ± 10
CCN(CC)c1ccc(C(=O)c2ccccc2C(=O)O)c(O)c1 [2-[4-(Diethylamino)-2-hydroxybenzoyl]benzoic acid] (10 µM) | -5.88 ± 5
CO[C@@H]1[C@H](OC(=O)/C=C/C=C/C=C/C=C/C(=O)O)CC[C@]2(CO2)[C@H]1[C@@]1(C)O[C@@H]1CC=C(C)C [Fumagillin] (100 µM) | 4.2 ± 4.4
CCCCOCCOCCOCCO [2-[2-(2-Butoxyethoxy)ethoxy]ethanol] (115 µM) | 20.1 ± 15
C/C=C1\C(=O)C[C@H]2[C@@H]3CCC4=CC(=O)CC[C@]4(C)[C@H]3CC[C@]12C [Guggulsterone Z] (100 µM) | -3.76 ± 3.3
[Cl][Bi]([Cl])([c]1ccccc1)([c]1ccccc1)[c]1ccccc1 [Triphenylbismuthine dichloride] (10 µM) | 15.8 ± 5
O=C(NS(=O)(=O)/C=C/c1cccs1)c1ccc(F)cc1Br (200 µM) | 4.11 ± 1.7
Oc1c(I)cc(Cl)c2cccnc12 [Clioquinol] (100 µM) | 141 ± 67
CC(C)=CCOc1ccc(/C=C/C(=O)c2ccc(OCC=C(C)C)cc2OCC(=O)O)cc1 [Sofalcone] (100 µM) | -27.7 ± 3.9
c1ccc2cc3c(ccc4ccccc43)cc2c1 [Benz(a)anthracene] (200 µM) | -2.28 ± 4.7
O=CC(=O)c1ccccc1 [Phenyl glyoxal] (100 µM) | -5.43 ± 7.7
N=C1C=CC(=C(c2ccc(N)cc2)c2ccc(N)cc2)C=C1 [C.I. Basic Red 9 monohydrochloride] (10 µM) | 10.7 ± 6.1
CN(C)c1ccc(SC#N)cc1 [4-(Dimethylamino)phenylthiocyanate] (10 µM) | -9.74 ± 4.1
COc1cccc2c1C(=O)c1c(O)c3c(c(O)c1C2=O)C[C@@](O)(C(=O)CO)C[C@@H]3O[C@H]1C[C@H](N)[C@H](O)[C@H](C)O1 [Doxorubicin*] (10 µM) | 187 ± 27
